Counter-ions that a name gives are not always drawn. ± gives the standard deviation of the averaged measurements. In all, about 1,900 compounds were measured (“normalised cell viability (NPI; 0 = phenylarsine oxide control, 1 = DMSO control)”: median about 1, lowest 2% from about 0.039 on). The entries come from a sample that favours the lowest values as a whole.

In the test the test system is NCI-H1944. In words: normalised cell viability (NPI; 0 = phenylarsine oxide control, 1 = DMSO control) (fraction of DMSO control); NCI-H1944 is a non-small cell lung cancer line; higher = more viable cells (less compound toxicity). The conditions noted are these: 6 days.
Setting [1] is: glucocorticoid arm: hydrocortisone 2.75 uM co-treatment, compound 1 µM.
Where [2] appears, read: glucocorticoid arm: hydrocortisone 2.75 uM co-treatment, compound 5 µM.
Where [3] appears, read: glucocorticoid arm: hydrocortisone 2.75 uM pre-treated 2 days and continued, compound 1 µM.
The mark [4] stands for this setting: glucocorticoid arm: hydrocortisone 2.75 uM pre-treated 2 days and continued, compound 5 µM.
Setting [5] is: glucocorticoid arm: vehicle, compound 1 µM.
The mark [6] stands for this setting: glucocorticoid arm: vehicle, compound 5 µM.
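Further: CTB read-out in 384-well plates, triplicate wells, NPI normalised per plate against 1 µM phenylarsine oxide (0) and 0.1% DMSO (1) controls.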

For `Cc1[nH]c(=O)c(C#N)cc1-c1ccncc1` [Milrinone], the normalised cell viability under setting [1] was 0.996 ± 0.013; the normalised cell viability under setting [2] amounted to 1.001 ± 0.0083; the normalised cell viability under setting [3] was 0.998 ± 0.0035; the normalised cell viability under setting [4] was 1.05 ± 0.081; the normalised cell viability under setting [5] was 0.9903 ± 0.009; the normalised cell viability under setting [6] amounted to 0.993 ± 0.015.
Regarding `O=C1NCCc2[nH]c(-c3ccncc3)cc21`, the normalised cell viability by setting is: under setting [1], 1.02 ± 0.015; under setting [2], 0.0894 ± 0.0076; under setting [3], 0.9933 ± 0.0072; under setting [4], 0.145 ± 0.006; under setting [5], 0.916 ± 0.016; under setting [6], 0.0151 ± 0.0021.
On to `O=C1NC(=O)/C(=C/c2ccc3nccc(-c4ccncc4)c3c2)S1`, for which the normalised cell viability under setting [1] was 0.697 ± 0.026; the normalised cell viability under setting [2] came to 0.836 ± 0.011; the normalised cell viability under setting [3] was 0.73 ± 0.039; the normalised cell viability under setting [4] is 0.848 ± 0.026; the normalised cell viability under setting [5] amounted to 0.886 ± 0.023; the normalised cell viability under setting [6] was determined as 0.932 ± 0.027.
As to `CCCCCCCCCCCCCCCCCC(=O)OC(CC(=O)O)C[N+](C)(C)C` (racemic) [DL-Stearoylcarnitine chloride], the normalised cell viability runs as follows: under setting [1], 0.9967 ± 0.0042; under setting [2], 0.906 ± 0.03; under setting [3], 1.01 ± 0.019; under setting [4], 0.993 ± 0.0017; under setting [5], 1.013 ± 0.0058; under setting [6], 0.99967 ± 0.00058.
`CNc1ncnc2c1ncn2[C@H]1C[C@H](OP(=O)(O)O)[C@@H](COP(=O)(O)O)O1`: the normalised cell viability reads like this: under setting [1], 0.991 ± 0.0056; under setting [2], 0.987 ± 0.029; under setting [3], 1 ± 0.016; under setting [4], 0.981 ± 0.027; under setting [5], 0.996 ± 0.0061; under setting [6], 0.9943 ± 0.0047.
On to `C[C@H](O)[C@H](O)[C@H]1CNc2nc(N)[nH]c(=O)c2N1` [(6R)-5,6,7,8-Tetrahydro-L-biopterin dihydrochloride], for which the normalised cell viability is, setting by setting: under setting [1], 1.02 ± 0.011; under setting [2], 1.01 ± 0.026; under setting [3], 0.923 ± 0.18; under setting [4], 1.001 ± 0.009; under setting [5], 1.02 ± 0.01; under setting [6], 1.02.
Turning to `CN1CCc2c(cc(O)c(O)c2Cl)C(c2cccc(Cl)c2)C1` (stereo not given), the normalised cell viability by setting is: under setting [1], 1.006 ± 0.0063; under setting [2], 1.03 ± 0.03; under setting [3], 1.01 ± 0.039; under setting [4], 1.017 ± 0.0058; under setting [5], 1; under setting [6], 1.013 ± 0.0058.
For `CCC(=O)Nc1cccc(Oc2nc(Nc3ccc(N4CCN(C)CC4)cc3OC)ncc2Cl)c1`, the normalised cell viability by setting is: under setting [1], 1.07 ± 0.017; under setting [2], 1.11 ± 0.01; under setting [3], 1.057 ± 0.0058; under setting [4], 1.07 ± 0.035; under setting [5], 1 ± 0.011; under setting [6], 1.01 ± 0.01.
On to `CNC(=O)c1nn(C)c2c1C(C)(C)Cc1cnc(Nc3ccc(N4CCN(C)CC4)cc3)nc1-2`, for which the normalised cell viability reads like this: under setting [1], 0.485 ± 0.019; under setting [2], 0.306 ± 0.002; under setting [3], 0.549 ± 0.019; under setting [4], 0.424 ± 0.013; under setting [5], 0.282 ± 0.0098; under setting [6], 0.126 ± 0.0072.
`CN1CCN(c2ccc(OC(F)(F)F)c(Nc3ncc4c(n3)-c3c(c(C(N)=O)nn3CCO)CC4)c2)CC1`: the normalised cell viability under setting [1] was determined as 0.183 ± 0.025; the normalised cell viability under setting [2] came out at 0.146 ± 0.02; the normalised cell viability under setting [3] was 0.428 ± 0.025; the normalised cell viability under setting [4] worked out at 0.556 ± 0.069; the normalised cell viability under setting [5] was 0.0347 ± 0.0042; the normalised cell viability under setting [6] is 0.0361 ± 0.0086.
Turning to `OCCn1cc(-c2cnc3nnn(Cc4ccc5ncccc5c4)c3n2)cn1`, the normalised cell viability was 1 ± 0.01 under setting [1]; 1.02 ± 0.026 under setting [2]; 1.02 ± 0.015 under setting [3]; 1.02 ± 0.052 under setting [4]; 1.01 ± 0.011 under setting [5]; 1.02 ± 0.015 under setting [6].
For the compound `Cc1c(NC(=O)c2ccc(C(C)(C)C)cc2)cccc1-c1cn(C)c(=O)c(Nc2ccc(C(=O)N3CCOCC3)cc2)n1`, the normalised cell viability stood at 1.017 ± 0.0058 under setting [1]; 1.03 ± 0.032 under setting [2]; 1.007 ± 0.0058 under setting [3]; 0.987 ± 0.022 under setting [4]; 1 ± 0.0087 under setting [5]; 1.006 ± 0.0063 under setting [6].
Consider `CN1C2CCC1CC(NC(=O)c1nn(C)c3ccccc13)C2` (stereo not given) [LY-278,584 maleate], for which the normalised cell viability by setting is: under setting [1], 0.9863 ± 0.0067; under setting [2], 0.977 ± 0.033; under setting [3], 0.9957 ± 0.0075; under setting [4], 1.03 ± 0.085; under setting [5], 0.9753 ± 0.0051; under setting [6], 0.9783 ± 0.0091.
Take `CC(C)NCC(O)COc1ccc(CC(N)=O)cc1` (racemic) [(±)-Atenolol]: the normalised cell viability under setting [1] came out at 0.987 ± 0.007; the normalised cell viability under setting [2] was 1.001 ± 0.0085; the normalised cell viability under setting [3] stood at 1.003 ± 0.0064; the normalised cell viability under setting [4] stood at 1.02 ± 0.021; the normalised cell viability under setting [5] was found to be 1.005 ± 0.0092; the normalised cell viability under setting [6] is 1.01.
Regarding `NC(C(=O)O)C(O)C(=O)O` (racemic) [DL-threo-beta-hydroxyaspartic acid], the normalised cell viability was found to be 1.01 ± 0.011 under setting [1]; 1.01 ± 0.028 under setting [2]; 1.01 ± 0.022 under setting [3]; 1.01 ± 0.018 under setting [4]; 1.003 ± 0.0061 under setting [5]; 1.001 ± 0.0081 under setting [6].

The record behind these values is the supplement of paper PMC8285479.
